Compound activity: PubChem BioAssay, National Center for Advancing Translational Sciences (NCATS)
rTrxR1 inhibitor = blocks rat thioredoxin reductase 1; recombinant rTrxR1, NADPH fluorescence consumption, selenite substrate; Potency, µM (highest dose often 114 µM), without a hit: at the highest dose activity change, negative = inhibition, actives largely listed as inhibitors; 390,000 tested, 1% active; also: nearly all actives have a fitted effect of over 65% in size
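Rat TrxR1 (90 nM in the dispensed reagent) was pre-reduced with 400 uM NADPH for 5 min at room temperature, then incubated with compound for 15 min. After 400 uM selenite was added, NADPH fluorescence (Ex 340/Em 450 nm) was followed for 8 min.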
TrxR1 substrate = substrates of rat thioredoxin reductase 1; O89049; purified TrxR1 substrate turnover, NADPH consumption readout; Potency, µM (top dose mostly 114 µM), for inactives: at the top dose activity change, negative = substrate turnover; 390,000 tested, 0.01% active; AID 588456; also: nearly all actives have a fitted effect of over 50% in size
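Rat TrxR1, dispensed at 90 nM, was prereduced with 400 uM NADPH (final) for 5 min at ~22 deg C, then incubated with compound 15 min before 400 uM selenite. A first-read NADPH fluorescence drop versus no-compound background flagged substrates.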
Anesthetic bind = binds horse apoferritin like a general anesthetic | apoferritin/1-aminoanthracene competitive binding, fluorescence | P02791 | 350,000 tested, 0.074% active | Potency, µM (top dose mostly 77.5 µM), for inactives: top-dose activity change, negative = displacement, hits mostly inhibitors; also: nearly all actives have a fitted effect of over 20% in size
Target sequence (P02791 2-175 limits assumed): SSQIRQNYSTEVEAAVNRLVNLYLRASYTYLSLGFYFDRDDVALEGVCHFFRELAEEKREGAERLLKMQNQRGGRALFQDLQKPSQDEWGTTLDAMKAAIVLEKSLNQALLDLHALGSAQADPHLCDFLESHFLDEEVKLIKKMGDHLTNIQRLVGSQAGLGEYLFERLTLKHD
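Horse-spleen apoferritin (10 uM) in 50% saturated 1-aminoanthracene in PBS was incubated 10 min at room temperature with compound. Fluorescence (ex 380, em 535 nm) was normalized to free and bound 1-AMA, with concentration-response fitted by a four-parameter Hill equation.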
IDH1 R132H inh = inhibitors of human mutant IDH1 R132H; O75874; 390,000 tested, 0.093% active; IDH1-R132H enzyme, NADPH consumption, diaphorase/resazurin fluorescence; Potency, µM (top dose mostly 76.6 µM), inactives show at the highest dose activity change, negative = inhibition, hits mostly inhibitors; also: nearly all actives have a fitted effect of over 65% in size
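IDH1-R132H (0.5 ug/mL) preincubated 30 min with compound, then NADPH (0.016 mM) and alpha-KG (2 mM) added; 80 min at RT, pH 7.5. Remaining NADPH coupled via diaphorase/resazurin to fluorescence (540/590 nm); concentration-response curves normalized to no-enzyme control.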
GALK inhibitor = galactokinase (human) inhibition. P51570. Purified GALK, Kinase-Glo residual ATP luminescence. Potency, µM (series often up to 57.5 µM), for inactives: at the top dose activity change, negative = inhibition, most hits filed as inhibitors. 270,000 tested, 0.007% active
Target sequence (P51570 whole entry, looked up): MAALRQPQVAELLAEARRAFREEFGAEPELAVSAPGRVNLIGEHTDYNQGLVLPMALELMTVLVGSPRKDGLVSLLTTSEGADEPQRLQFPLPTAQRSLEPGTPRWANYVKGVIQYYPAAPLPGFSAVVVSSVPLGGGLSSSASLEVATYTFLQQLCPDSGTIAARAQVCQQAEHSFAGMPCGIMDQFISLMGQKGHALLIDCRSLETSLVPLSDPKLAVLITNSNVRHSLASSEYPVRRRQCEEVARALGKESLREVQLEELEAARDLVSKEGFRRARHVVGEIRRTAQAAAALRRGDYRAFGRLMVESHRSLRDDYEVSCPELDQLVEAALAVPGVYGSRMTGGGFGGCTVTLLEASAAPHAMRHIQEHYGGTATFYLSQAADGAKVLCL
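Kinase-Glo Plus luminescence measured ATP left after a 1 h room-temperature reaction. The reaction used 5 nM GALK, 100 uM galactose and 35 uM ATP at pH 8.0 (20 mM HEPES, 5 mM MgCl2, 60 mM NaCl, 1 mM DTT, 0.01% BSA).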
PKM2 activator = increases activity of human pyruvate kinase M2; Potency, µM (top dose mostly 57.5 µM), for the others: at the highest dose activation, usual class: activators; 260,000 tested, 0.34% active; purified PKM2, Kinase-Glo ATP luminescence, activation; response scale: 0% is enzyme alone, no compound; P14618; also: nearly all actives have a fitted effect of over 55% in size
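Purified hPK-M2 (>95% pure) converted ADP (0.1 mM final) to ATP with 0.5 mM PEP in 50 mM imidazole pH7.2, KCl, MgCl2, Tween 20, BSA; 1 h at room temperature. ATP detected by Kinase-Glo luminescence.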
* = called active by the depositor; ? = inconclusive; . = no result given; [ ] = dose if it differs, or a comment. Sampled rows, rich in hits. Any-hit rate of the full collection: about 1.3%. Calls follow the shape of the dose curve; as a rule, active = well fitted curve in the direction sought with a large enough effect; inconclusive = small, poorly fitted or top-dose-only effect, or another doubt; inactive = no such curve, though single readings can be large; an effect the other way counts as inactive or inconclusive. % is scaled to controls: 0 for no effect and ±100 for the full control effect; potency is read from the fitted curve at half-maximal effect.

SMILES	rTrxR1 inhibitor	TrxR1 substrate	Anesthetic bind	IDH1 R132H inh	GALK inhibitor	PKM2 activator
C[C@H]1CN([C@@H](C)CO)C(=O)c2cccc(NC(=O)c3ccncc3)c2O[C@H]1CN(C)C(=O)Nc1ccccc1	56µM*	4%	.	0%	.	.
CCOC(=O)c1c(C)sc2c1N(C(=O)CCl)c1cc(Cl)ccc1S2	5µM*	-2%	-19%	-10%	-3%	5%
O=C(O)C#CC(=O)O	27%	8%	.	.	.	.
CCn1c(SCC(=O)N/N=C/C=C/c2ccco2)nc2ccccc21	45µM*	-9%	?	5%	-3%	?
CCCNC(=O)C/C(C)=N/NC(=O)C(=O)Nc1ccccn1	63µM*	2%	-11%	0%	11%	-1%
CCN1CCN(C(=O)C2COc3ccccc3O2)CC1 (configuration not stated)	?	-5%	-1%	-1%	-4%	-8%
Cc1nc2ccn(Cc3cccs3)c(=O)c2cc1C(=O)NCc1ccc(Br)cc1	5%[57.1 µM]	3%[57.1 µM]	?	-4%	.	.
CCOc1ccc(NC(=O)CSc2cc(C)c3ccccc3n2)cc1	7%[57.1 µM]	3%[57.1 µM]	-12%	1%	.	.
COc1cc(OC)c(/C=C/c2ccc3ccccc3[n+]2C)c(OC)c1	17%	-14%	.	.	.	.
CCc1nnc(NS(=O)(=O)c2ccc(NC(=S)NC(=O)c3ccccc3)cc2)s1	28µM*	-16%	1%	-3%	0%	-2%
CC(Sc1nc(N)c2c3c(sc2n1)CSC(C)(C)C3)C(=O)Nc1ccccc1 (configuration not stated)	-6%	1%	-4%	7%	-1%	7.1µM*
CCOc1ccc2[nH]c(SCC(=O)OC)c([N+](=O)[O-])c2c1	-54%	-8%[57.1 µM]	29%	4%	-2%	1%
O=C(C[n+]1cccc2cccc(O)c21)c1ccc(Cl)cc1	10%	5%	.	.	.	.
CN(C)CC1CC/C(=C\c2ccc(O)cc2)C1=O (configuration not stated)	0.71µM*	-5%	.	2%	.	.
Brc1ccc2c(ccc[n+]2CCc2ccccc2)c1	22%	3%	.	.	.	.
CN1OC2C(=O)N(c3ccccc3)C(=O)C2C1c1ccc(F)cc1 (configuration not stated)	19%	-3%	32µM*	8%	3%	-1%
Cc1cc(C)n2nc(CNC(=O)c3cccc(N(C)C)c3)nc2n1	-6%	1%	-5%	9%	.	.
O=C(/C=C/c1ccco1)NC(=S)Nc1ccccc1	45µM*	-12%	-12%	-16%	5%	-1%
O=C1c2sc3nc4ccccc4n3c2C(=O)N1c1ccccc1Cl	4µM*	-6%	-22%	5%	-5%	-9%
Cc1nc(=S)c2ccccc2[nH]1	-25%	-7%	-11%	2%	1%	-11%
COc1cccc(N(C(=O)CCl)C(C(=O)NCCc2ccccc2)c2cccs2)c1 (configuration not stated)	14µM*	1%	-2%	3%	0%	-1%
CN(C)/C=C1\C=Cc2ccccc21	2.2µM*	-5%	.	.	.	.
CC(C)Oc1ccc(CNC(=O)c2cccc(NC(=O)c3nsc4ccccc34)c2)cc1	22%[57.1 µM]	1%[57.1 µM]	5%	-1%	.	.
COc1cc2c(NC3CCN(C(C)C)CC3)nc(N3CCCN(C)CC3)nc2cc1OCCCN(C)C	?	72%	.	.	.	.
CC(=O)c1ccc(N2CCN(C(=O)c3cc(S(=O)(=O)N4CCCCCC4)cn3C)CC2)cc1	14%[57.1 µM]	1%[57.1 µM]	-2%	-4%	.	.
SMILES	rTrxR1 inhibitor	TrxR1 substrate	Anesthetic bind	IDH1 R132H inh	GALK inhibitor	PKM2 activator
Cc1ccc(S(=O)(=O)Nc2nc3ccccc3nc2NCc2ccco2)cc1	8.9µM*	18%	-9%	2%	1%	5%
Cc1ccc(C)c(N2C(=O)N(C)c3ccccc3S2(=O)=O)c1	4%[57.1 µM]	4%[57.1 µM]	-6%	-5%	.	.
Cc1ccc(NC(=O)C(=O)NCC(c2cccnc2)N2CCN(Cc3ccccc3)CC2)cc1C (configuration not stated)	-11%	-11%	-7%	0%	.	.
O=C(/C=C/c1ccco1)Nc1ccc(C(=O)N2CCOCC2)cc1	40µM*	-10%	-10%	2%	3%	5%
O=C(NCc1ccccc1)c1nc(S(=O)(=O)Cc2ccc(F)cc2)ncc1Cl	3.5µM*	-1%	-20%	29%	.	.
CCCN1CCc2c(sc(NC(=O)CCS(=O)(=O)c3ccccc3)c2C(=O)OC)C1	50µM*	0%	-16%	3%	-2%	-4%
Cc1ccc2c(c1)C1C=CCC1C(C(=O)O)N2 (configuration not stated)	.	.	-14%	.	.	14%
COc1cc2c(NC3CCN(C)CC3)nc(N3CCCN(C)CC3)nc2cc1OCCCC(C)C	-2%	68%	.	.	.	.
CN(Cc1ccccc1)c1nnc(NC(=O)Nc2cccc(Br)c2)s1	0%	-13%	36%	19%	.	.
c1ccc(-c2nnc(Cn3c4ccccc4c4nc5ccccc5nc43)o2)cc1	-2%	-3%	.	4%	.	.
CCCn1c(COc2ccccc2OC)nc2ccccc21	11%	1%	-22%	8%	-8%	16µM*
Cc1ccc(NC(=O)c2nc(S(=O)(=O)Cc3ccccc3)ncc2Cl)cc1	8.9µM*	-2%	?	5%	1%	.
Cc1ccc(C(=O)c2c(C)oc3c2C(=O)C(=O)c2ccccc2-3)cc1	22%[57.1 µM]	?	?	12%	0%	-4%
Cc1ccc(S(=O)(=O)c2nc(-c3ccccc3Br)oc2N(C)C)cc1	6.3µM*	14%	.	7%	.	.
Cc1ccccc1Cn1c(CN2CCC(C(=O)NCCN(C)C)CC2)cc2ccccc21	14%[57.1 µM]	7%[57.1 µM]	-4%	2%	.	.
O=C1CC(NS(=O)(=O)c2ccc(F)cc2)CN1c1ccc2c(c1)OCCO2 (configuration not stated)	7%	8%	.	-2%	.	.
Nc1c(C(=O)NCC2CCCO2)sc2nc3c(c(-c4ccco4)c12)CC/C3=C\c1ccco1 (configuration not stated)	14µM*	-14%	2%	4%	3%	22%
Cc1ccc(C)c(-n2c(SCC(=O)NCC3CCCO3)nnc2-c2ccoc2C)c1 (configuration not stated)	28µM*	3%	-16%	3%	1%	-9%
O=c1[nH]c(CN2CCN(c3ccccc3O)CC2)nc2scc(-c3ccccc3Cl)c12	23%	-2%	-6%	0%	-1%	20%
Cc1nc2ccccc2nc1-c1csc(-c2ccccc2)n1	?	0%	.	.	.	.
COc1cc(OC)c(-c2c3cc(O)c(=O)cc-3oc3cc(O)c(O)cc23)cc1OC	-14%	-15%	6%	12µM*	2%	-8%
C/C=C1\COC(C(=O)NCCN2CCCC2)(C(F)(F)F)C=C1C=C1CCCCC1 (configuration not stated)	7%	-2%	?	-9%	.	.
